# Test results as given in PMC7862700, “An all-to-all approach to the identification of sequence-specific readers for epigenetic DNA modifications on cytosine”.
# Tests used:
# Experiment in all cases: DAPPL (digital affinity profiling via proximity ligation, sequencing); 10 mM Tris-HCl pH 7.5, 50 mM NaCl, 1 mM DTT, 4% glycerol, room temperature, 30 min; GST-TFs on glutathione beads, 16-mer random dsDNA library, 0.1% formaldehyde crosslink after washing; high values mean tight binding
# Conditions in all cases: protein: recombinant; tags: N-terminal GST; dsDNA, one strand shown
# [1] = target: T1, ELK1 (Homo sapiens, UniProt P19419 1-428)
# T1 sequence: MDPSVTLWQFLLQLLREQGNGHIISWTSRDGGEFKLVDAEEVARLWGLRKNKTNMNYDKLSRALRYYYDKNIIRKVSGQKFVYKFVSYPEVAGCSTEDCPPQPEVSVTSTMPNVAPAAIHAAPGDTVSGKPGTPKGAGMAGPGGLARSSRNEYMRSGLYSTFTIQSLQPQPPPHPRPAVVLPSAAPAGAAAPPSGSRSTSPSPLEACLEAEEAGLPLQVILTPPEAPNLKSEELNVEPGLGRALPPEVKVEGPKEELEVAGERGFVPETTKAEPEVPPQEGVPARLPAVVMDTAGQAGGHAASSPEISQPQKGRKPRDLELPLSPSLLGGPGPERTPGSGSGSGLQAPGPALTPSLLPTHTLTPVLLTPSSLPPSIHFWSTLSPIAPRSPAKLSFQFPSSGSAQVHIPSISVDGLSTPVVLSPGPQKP
# Summary of the method: (§1)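 A tag-only sample was pooled with DNA-barcoded human transcription factors that had been expressed in yeast as GST fusions and captured on glutathione beads. The pools were incubated for 30 min at room temperature with 200 nmole of a random double-stranded 16-mer DNA library in Tris/NaCl/DTT/glycerol buffer, then washed, crosslinked with 0.1% formaldehyde, proximity-ligated (BsaI/T4 ligase, 1 h, 37 °C), PCR-amplified and sequenced on an Illumina NextSeq500. Binding signal is each hexamer's read frequency for a factor divided by its frequency for the tag-only sample.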
# [2] = target: T2, GABPA (Homo sapiens, UniProt Q06546 1-454)
# T2 sequence: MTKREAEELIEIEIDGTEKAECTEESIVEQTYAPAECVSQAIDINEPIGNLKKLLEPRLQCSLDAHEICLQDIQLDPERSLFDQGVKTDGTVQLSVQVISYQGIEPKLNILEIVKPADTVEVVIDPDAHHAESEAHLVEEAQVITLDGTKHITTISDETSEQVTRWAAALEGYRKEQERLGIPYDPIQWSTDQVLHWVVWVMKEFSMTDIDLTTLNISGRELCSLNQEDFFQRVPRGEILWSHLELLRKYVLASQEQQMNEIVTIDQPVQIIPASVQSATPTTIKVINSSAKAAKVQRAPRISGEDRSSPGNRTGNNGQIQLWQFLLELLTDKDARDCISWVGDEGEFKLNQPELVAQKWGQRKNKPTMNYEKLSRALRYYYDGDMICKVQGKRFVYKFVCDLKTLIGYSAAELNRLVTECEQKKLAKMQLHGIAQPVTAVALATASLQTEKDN
# Summary of the method: as §1
# [3] = target: T3, ERG (Homo sapiens, UniProt P11308 1-479)
# T3 sequence: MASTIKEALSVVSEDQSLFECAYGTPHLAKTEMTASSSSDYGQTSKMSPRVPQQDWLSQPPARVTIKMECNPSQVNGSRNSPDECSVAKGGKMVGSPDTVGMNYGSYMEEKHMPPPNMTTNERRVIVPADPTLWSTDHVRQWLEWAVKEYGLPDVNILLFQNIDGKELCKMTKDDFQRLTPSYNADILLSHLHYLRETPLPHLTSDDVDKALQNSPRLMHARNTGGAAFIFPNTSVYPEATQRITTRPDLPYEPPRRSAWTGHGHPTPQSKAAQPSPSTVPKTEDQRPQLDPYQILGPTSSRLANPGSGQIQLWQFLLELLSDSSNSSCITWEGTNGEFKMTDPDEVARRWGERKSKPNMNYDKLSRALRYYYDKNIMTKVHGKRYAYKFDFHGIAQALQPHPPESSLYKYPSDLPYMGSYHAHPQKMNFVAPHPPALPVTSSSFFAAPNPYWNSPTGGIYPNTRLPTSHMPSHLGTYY
# Summary of the method: as §1
# [4] = target: ELF1 (Homo sapiens, UniProt P32519 1-619)
# ELF1, sequence (P32519 whole entry): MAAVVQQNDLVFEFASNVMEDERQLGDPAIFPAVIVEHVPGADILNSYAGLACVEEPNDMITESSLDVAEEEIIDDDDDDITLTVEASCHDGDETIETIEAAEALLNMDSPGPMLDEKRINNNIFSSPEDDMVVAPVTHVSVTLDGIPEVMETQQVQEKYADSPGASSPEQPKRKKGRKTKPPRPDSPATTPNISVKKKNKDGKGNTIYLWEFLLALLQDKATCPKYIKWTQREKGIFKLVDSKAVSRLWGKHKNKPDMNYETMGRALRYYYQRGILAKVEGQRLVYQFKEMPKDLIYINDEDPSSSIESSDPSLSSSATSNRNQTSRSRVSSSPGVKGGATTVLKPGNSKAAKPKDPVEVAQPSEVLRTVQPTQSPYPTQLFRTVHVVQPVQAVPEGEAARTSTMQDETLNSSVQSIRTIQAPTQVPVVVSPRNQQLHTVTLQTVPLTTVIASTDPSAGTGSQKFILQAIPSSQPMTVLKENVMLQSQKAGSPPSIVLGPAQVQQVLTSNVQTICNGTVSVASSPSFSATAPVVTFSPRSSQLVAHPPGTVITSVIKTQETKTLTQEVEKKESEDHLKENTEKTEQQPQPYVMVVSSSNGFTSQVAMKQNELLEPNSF
# Summary of the method: as §1
# [5] = target: ETV5 (Homo sapiens, UniProt P41161 1-510)
# ETV5, sequence (P41161 whole entry): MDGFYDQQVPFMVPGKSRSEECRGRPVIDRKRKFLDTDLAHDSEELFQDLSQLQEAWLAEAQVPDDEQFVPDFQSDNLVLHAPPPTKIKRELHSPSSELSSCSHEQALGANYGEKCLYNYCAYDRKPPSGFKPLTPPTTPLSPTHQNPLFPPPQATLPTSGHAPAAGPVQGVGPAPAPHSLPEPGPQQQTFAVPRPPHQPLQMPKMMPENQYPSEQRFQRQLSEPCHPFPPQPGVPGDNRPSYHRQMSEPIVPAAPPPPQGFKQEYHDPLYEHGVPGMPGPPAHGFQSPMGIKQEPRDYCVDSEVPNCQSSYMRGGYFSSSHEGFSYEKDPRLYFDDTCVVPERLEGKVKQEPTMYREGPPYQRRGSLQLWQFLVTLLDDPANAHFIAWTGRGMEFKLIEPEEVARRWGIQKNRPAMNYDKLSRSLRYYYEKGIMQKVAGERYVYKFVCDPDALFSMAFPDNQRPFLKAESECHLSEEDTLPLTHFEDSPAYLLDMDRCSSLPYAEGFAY
# Summary of the method: as §1
# [6] = target: T4, ELK4 (Homo sapiens, UniProt P28324-2 1-405)
# T4 sequence: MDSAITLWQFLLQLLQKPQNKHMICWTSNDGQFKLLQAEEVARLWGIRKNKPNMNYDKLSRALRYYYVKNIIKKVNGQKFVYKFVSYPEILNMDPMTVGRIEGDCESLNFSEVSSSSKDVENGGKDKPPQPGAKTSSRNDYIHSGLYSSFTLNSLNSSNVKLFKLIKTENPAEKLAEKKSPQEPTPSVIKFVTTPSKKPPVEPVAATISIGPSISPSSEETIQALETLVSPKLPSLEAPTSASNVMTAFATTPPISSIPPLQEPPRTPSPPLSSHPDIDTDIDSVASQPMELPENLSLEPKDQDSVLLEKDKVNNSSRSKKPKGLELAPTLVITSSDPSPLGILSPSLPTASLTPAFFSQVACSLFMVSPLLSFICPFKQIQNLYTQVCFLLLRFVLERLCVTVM
# Summary of the method: as §1
# [7] = target: T5, ETV2 (Homo sapiens, UniProt O00321 1-342)
# T5 sequence: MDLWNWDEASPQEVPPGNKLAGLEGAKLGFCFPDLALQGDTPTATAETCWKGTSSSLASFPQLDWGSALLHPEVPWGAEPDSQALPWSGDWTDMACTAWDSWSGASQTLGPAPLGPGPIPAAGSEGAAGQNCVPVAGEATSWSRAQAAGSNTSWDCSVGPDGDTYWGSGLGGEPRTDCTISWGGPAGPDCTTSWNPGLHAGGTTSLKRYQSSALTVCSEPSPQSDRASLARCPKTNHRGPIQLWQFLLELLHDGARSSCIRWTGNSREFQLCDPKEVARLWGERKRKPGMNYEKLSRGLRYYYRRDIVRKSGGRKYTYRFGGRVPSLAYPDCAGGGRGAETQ
# Summary of the method: as §1
# [8] = target: T6, ERF (Homo sapiens, UniProt P50548 1-548)
# T6 sequence: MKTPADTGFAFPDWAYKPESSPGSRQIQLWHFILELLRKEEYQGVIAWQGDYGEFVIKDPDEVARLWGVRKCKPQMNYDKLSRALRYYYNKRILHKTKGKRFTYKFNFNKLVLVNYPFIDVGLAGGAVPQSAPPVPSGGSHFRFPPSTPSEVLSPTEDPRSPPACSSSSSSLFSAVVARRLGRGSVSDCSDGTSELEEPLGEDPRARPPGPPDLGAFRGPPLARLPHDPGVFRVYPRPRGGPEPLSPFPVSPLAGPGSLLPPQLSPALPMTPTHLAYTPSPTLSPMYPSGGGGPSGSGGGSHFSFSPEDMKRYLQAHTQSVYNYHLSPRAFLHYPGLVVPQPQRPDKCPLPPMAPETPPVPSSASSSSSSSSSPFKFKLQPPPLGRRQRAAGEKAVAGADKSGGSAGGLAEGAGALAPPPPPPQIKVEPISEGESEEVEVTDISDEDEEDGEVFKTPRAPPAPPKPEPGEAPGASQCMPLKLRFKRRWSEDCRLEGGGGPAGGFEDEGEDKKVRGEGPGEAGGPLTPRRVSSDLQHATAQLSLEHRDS
# Summary of the method: as §1
# [9] = target: T7, ETV3L (Homo sapiens, UniProt Q6ZN32 1-361)
# T7 sequence: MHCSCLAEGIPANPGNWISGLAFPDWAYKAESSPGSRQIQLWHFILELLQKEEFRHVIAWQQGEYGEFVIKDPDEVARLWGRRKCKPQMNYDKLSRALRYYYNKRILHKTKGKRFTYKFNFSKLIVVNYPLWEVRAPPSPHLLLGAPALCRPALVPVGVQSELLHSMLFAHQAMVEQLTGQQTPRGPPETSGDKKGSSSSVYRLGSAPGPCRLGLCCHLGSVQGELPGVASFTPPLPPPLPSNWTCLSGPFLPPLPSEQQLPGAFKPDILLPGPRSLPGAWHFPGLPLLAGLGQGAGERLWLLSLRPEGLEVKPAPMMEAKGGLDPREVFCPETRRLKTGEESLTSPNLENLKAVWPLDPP
# Summary of the method: as §1
# [10] = target: T8, SPDEF (Homo sapiens, UniProt O95238 1-335)
# T8 sequence: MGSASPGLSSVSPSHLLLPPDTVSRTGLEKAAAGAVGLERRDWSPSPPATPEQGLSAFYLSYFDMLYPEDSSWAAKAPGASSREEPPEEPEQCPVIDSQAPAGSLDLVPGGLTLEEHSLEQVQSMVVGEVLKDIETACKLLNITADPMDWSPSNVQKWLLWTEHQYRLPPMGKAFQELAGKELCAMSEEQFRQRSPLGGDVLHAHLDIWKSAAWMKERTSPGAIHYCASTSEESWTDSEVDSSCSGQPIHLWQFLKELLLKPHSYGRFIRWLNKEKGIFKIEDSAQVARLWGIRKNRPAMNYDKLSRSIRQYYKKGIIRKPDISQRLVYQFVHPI
# Summary of the method: as §1
# [11] = target: T9, ETV7 (Homo sapiens, UniProt Q9Y603 1-341)
# T9 sequence: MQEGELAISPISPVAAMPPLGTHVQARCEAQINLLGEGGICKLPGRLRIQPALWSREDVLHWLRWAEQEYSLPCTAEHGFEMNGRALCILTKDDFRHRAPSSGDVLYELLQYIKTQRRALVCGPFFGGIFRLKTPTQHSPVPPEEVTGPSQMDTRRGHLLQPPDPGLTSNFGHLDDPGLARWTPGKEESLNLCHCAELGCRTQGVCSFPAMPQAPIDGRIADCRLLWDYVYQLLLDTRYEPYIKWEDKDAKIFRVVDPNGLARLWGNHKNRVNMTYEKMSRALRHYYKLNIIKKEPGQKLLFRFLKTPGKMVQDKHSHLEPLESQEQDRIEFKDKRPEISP
# Summary of the method: as §1
# [12] = target: T10, ETV3 (Homo sapiens, UniProt P41162-2 1-143)
# T10 sequence: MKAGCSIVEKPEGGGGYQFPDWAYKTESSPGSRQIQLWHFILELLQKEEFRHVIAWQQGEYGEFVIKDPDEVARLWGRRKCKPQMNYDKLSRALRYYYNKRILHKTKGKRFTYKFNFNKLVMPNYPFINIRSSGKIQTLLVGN
# Summary of the method: as §1
# [13] = target: ETV6 (Homo sapiens, UniProt P41212 1-452)
# ETV6, sequence (P41212 whole entry): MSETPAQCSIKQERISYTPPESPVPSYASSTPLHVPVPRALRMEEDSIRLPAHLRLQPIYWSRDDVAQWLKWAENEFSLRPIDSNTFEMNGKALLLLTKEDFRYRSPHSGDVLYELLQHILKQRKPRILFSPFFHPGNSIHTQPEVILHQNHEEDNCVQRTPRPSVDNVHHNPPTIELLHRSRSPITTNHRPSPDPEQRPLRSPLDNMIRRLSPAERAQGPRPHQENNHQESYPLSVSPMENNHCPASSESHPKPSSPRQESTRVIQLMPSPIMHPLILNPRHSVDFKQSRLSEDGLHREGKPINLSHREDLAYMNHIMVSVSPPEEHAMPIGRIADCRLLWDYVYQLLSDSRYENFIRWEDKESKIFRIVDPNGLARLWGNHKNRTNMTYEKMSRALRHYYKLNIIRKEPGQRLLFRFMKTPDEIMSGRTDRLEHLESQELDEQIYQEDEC
# Summary of the method: as §1
sequence,measurement,setting,value
CGTTGT,binding signal,[1],"1.09 fold enrichment (6-mer frequency, TF over GST control)"
same,binding signal,[2],"1 fold enrichment (6-mer frequency, TF over GST control)"
same,binding signal,[3],"1.02 fold enrichment (6-mer frequency, TF over GST control)"
same,binding signal,[4],"1.04 fold enrichment (6-mer frequency, TF over GST control)"
same,binding signal,[5],"1.01 fold enrichment (6-mer frequency, TF over GST control)"
same,binding signal,[6],"1.14 fold enrichment (6-mer frequency, TF over GST control)"
same,binding signal,[7],"1.13 fold enrichment (6-mer frequency, TF over GST control)"
same,binding signal,[8],"1.03 fold enrichment (6-mer frequency, TF over GST control)"
same,binding signal,[9],"1.18 fold enrichment (6-mer frequency, TF over GST control)"
same,binding signal,[10],"1.05 fold enrichment (6-mer frequency, TF over GST control)"
same,binding signal,[11],"1.1 fold enrichment (6-mer frequency, TF over GST control)"
same,binding signal,[12],"1.07 fold enrichment (6-mer frequency, TF over GST control)"
same,binding signal,[13],"1 fold enrichment (6-mer frequency, TF over GST control)"
